Several values for one entry are separate records, joined by “and”; a condition that tells them apart may be missing. Equal entries are not always repeated. The panel holds about 79,000 compounds, 15% with a hit somewhere; the sample as a whole holds those more often. Some compounds were tested as several samples or in several runs, with calls that do not always agree. Activity calls are given as the source filed them. No stated cut-off is given here; in the data, active means growth inhibition above about 70%; inactive means the rest.
How the values were obtained:
[1] = NCI Yeast Anticancer Drug Screen. Data for the rad52 strain (AID 147);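 further: 0% = growth of vehicle-treated control cultures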; details: S. cerevisiae rad52 mutant growth inhibition, stronger effect = higher value
Outline: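 Yeast strain carrying a DNA damage repair alteration was exposed to test compounds. Growth inhibition was measured relative to vehicle-treated controls.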

[2] = NCI Yeast Anticancer Drug Screen. Data for the wt1 strain (AID 149);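 further: 0% = growth of vehicle-treated wt1 cultures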; details: S. cerevisiae wt1 strain (SPY 50644) growth inhibition, stronger effect = higher value
Outline: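 The wt1 strain was treated with compounds, and growth was compared with vehicle-treated cultures to give inhibition.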

[3] = NCI Yeast Anticancer Drug Screen. Data for the rad50EPP+ strain (AID 151);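 further: 0% = growth of vehicle-treated control cultures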; details: S. cerevisiae rad50 mutant strain, stronger effect = higher value
Outline: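 Yeast strain carrying rad50 alteration (rad50EPP+) exposed to compounds; growth inhibition measured relative to vehicle-treated controls.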

[4] = NCI Yeast Anticancer Drug Screen. Data for the mgt1 strain (AID 153); details: S. cerevisiae mgt1 mutant growth inhibition, stronger effect = higher value
Outline: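 Yeast mgt1 strain (DNA repair/cell-cycle alteration panel) exposed to compounds; growth inhibition measured relative to vehicle-treated controls.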

[5] = NCI Yeast Anticancer Drug Screen. Data for the rad50 strain (AID 155);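 further: 0% = growth of vehicle-only cultures of the same strain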; details: S. cerevisiae rad50 strain growth inhibition, stronger effect = higher value
Outline: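 Cells are treated with compound, grown, and their growth is then scored against vehicle-only cultures of the same repair-deficient yeast strain.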

[6] = NCI Yeast Anticancer Drug Screen. Data for the mec2-1 strain (AID 157); details: S. cerevisiae mec2-1 strain, stronger effect = higher value
Outline: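 mec2-1 yeast strain, carrying an alteration in DNA damage repair or cell cycle control, was exposed to compounds; growth inhibition was measured relative to vehicle-treated controls.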

[7] = NCI Yeast Anticancer Drug Screen. Data for the rad14 strain (AID 159);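 further: 0% = growth of vehicle-treated control cultures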; details: S. cerevisiae rad14 strain growth inhibition, stronger effect = higher value
Outline: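 Readout: yeast growth inhibition, referenced to vehicle-only cultures. Strain bears a defined alteration in DNA damage repair.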

[8] = NCI Yeast Anticancer Drug Screen. Data for the sgs1 mgt1 strain (AID 161);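 further: 0% = growth of cultures given vehicle only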; details: S. cerevisiae sgs1 mgt1 strain, stronger effect = higher value
Outline: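 This yeast growth screen uses a strain with defined DNA-repair lesions; compound-treated growth is compared with vehicle-treated growth.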

[9] = NCI Yeast Anticancer Drug Screen. Data for the CLN2oe strain (AID 163);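 further: 0% = growth of vehicle-only control cultures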; details: S. cerevisiae CLN2oe strain, stronger effect = higher value
Outline: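 Yeast cells carrying a defined cell-cycle control alteration were exposed to test compounds. Growth inhibition was scored against vehicle-treated control cultures.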

[10] = NCI Yeast Anticancer Drug Screen. Data for the cln2 rad14 strain (AID 165);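 further: 0% = growth equal to vehicle treated cultures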; details: S. cerevisiae cln2 rad14 strain, stronger effect = higher value
Outline: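 Yeast carrying cln2 and rad14 alterations (cell cycle control and DNA damage repair) were exposed to compounds. Growth inhibition was measured against vehicle-treated controls.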

[11] = NCI Yeast Anticancer Drug Screen. Data for the bub3 strain (AID 167); details: S. cerevisiae bub3 mutant strain, stronger effect = higher value
Outline: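 Part of a panel of yeast mutants defective in DNA damage repair or cell cycle regulation. Each strain is grown with compound, and inhibition is calculated relative to solvent-treated cultures.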

[12] = NCI Yeast Anticancer Drug Screen. Data for the mlh1 strain (AID 171);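 further: 0% = growth of vehicle-treated control cultures of the same strain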; details: S. cerevisiae mlh1 strain growth inhibition, stronger effect = higher value
Outline: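 Yeast carrying a defined genetic alteration in DNA damage repair or cell cycle control were exposed to test compounds. Growth inhibition was measured relative to vehicle-treated controls.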

[13] = NCI Yeast Anticancer Drug Screen. Data for the sgs1 strain (AID 173);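 further: 0% = growth of vehicle-only control cultures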; details: S. cerevisiae sgs1 mutant, stronger effect = higher value
Outline: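 Yeast mutant strains carrying defined defects in DNA damage repair or cell cycle control were exposed to test compounds. Growth inhibition was scored against vehicle-treated controls.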

[14] = NCI Yeast Anticancer Drug Screen. Data for the mlh1 rad18 strain (AID 175); details: S. cerevisiae mlh1 rad18 strain growth inhibition, stronger effect = higher value
Outline: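 Growth inhibition of the yeast strain was measured after compound exposure and expressed relative to vehicle-treated controls. The strain carries defined defects in DNA damage repair.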

[15] = NCI Yeast Anticancer Drug Screen. Data for the rad18 strain (AID 177); details: S. cerevisiae rad18 mutant growth inhibition, stronger effect = higher value
Outline: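 Yeast carrying a defined DNA damage repair alteration were exposed to compounds. Growth inhibition was expressed relative to vehicle-treated controls.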

[16] = NCI Yeast Anticancer Drug Screen. Data for the wt2 strain (AID 169);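 further: 0% = growth of vehicle-treated yeast cultures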; details: S. cerevisiae wt2 strain growth inhibition, stronger effect = higher value
Outline: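 Yeast cells were exposed to test compounds, and growth inhibition was measured relative to vehicle-treated controls.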

[17] = at 5.0 µM (retest, dose inferred, filed as 0.5)
[18] = at 50.0 µM (retest, dose inferred, filed as 5.0)

Measured: growth inhibition

Cc1c(C)c(C)c(CSC(=N)N)c(C)c1C
active: [1]; at 100.0 µM 98% | [2]; at 100.0 µM 98% | [3]; at 100.0 µM 96% | [4]; at 100.0 µM 98% | [5]; [18] 81% | [5]; at 50.0 µM 91.8% | [5]; at 100.0 µM 99% | [6]; [18] 86% | [6]; at 50.0 µM 93.5% | [6]; at 100.0 µM 98% | [7]; at 33.0 µM 85% | [7]; at 100.0 µM 98% | [8]; [18] 100% | [8]; at 50.0 µM 93.3% | [9]; at 100.0 µM 99% | [10]; [18] 100% | [10]; at 50.0 µM 86.1% | [11]; [18] 99% | [11]; at 50.0 µM 83.2% | [11]; at 100.0 µM 98% | [12]; at 33.0 µM 77% | [12]; at 100.0 µM 98% | [13]; at 33.0 µM 84% | [13]; at 100.0 µM 98% | [14]; [18] 78% | [14]; at 50.0 µM 92.3% | [15]; at 100.0 µM 98%
inactive: [1]; at 1.2 µM -23% | [1]; at 3.7 µM -17% | [1]; at 11.0 µM -12% | [1]; at 33.0 µM 36% | [2]; at 1.2 µM -29% | [2]; at 3.7 µM -32% | [2]; at 11.0 µM -30% | [2]; at 33.0 µM 8% | [3]; at 1.2 µM -55% | [3]; at 3.7 µM -53% | [3]; at 11.0 µM -79% | [3]; at 33.0 µM -59% | [4]; at 1.2 µM -52% | [4]; at 3.7 µM -50% | [4]; at 11.0 µM -50% | [4]; at 33.0 µM 6% | [5]; at 1.2 µM -13% | [5]; at 3.7 µM -10% | [5]; [17] 46% | [5]; at 11.0 µM -9% | [5]; at 33.0 µM 51% | [6]; at 1.2 µM -74% | [6]; at 3.7 µM -78% | [6]; [17] 54% | [6]; at 11.0 µM -69% | [6]; at 33.0 µM 31% | [7]; at 1.2 µM -31% | [7]; at 3.7 µM -27% | [7]; at 11.0 µM -12% | [8]; [17] -4% | [9]; at 1.2 µM -22% | [9]; at 3.7 µM -18% | [9]; at 11.0 µM -14% | [9]; at 33.0 µM 59% | [10]; [17] 8% | [11]; at 1.2 µM -23% | [11]; at 3.7 µM -9% | [11]; [17] 35% | [11]; at 11.0 µM -10% | [11]; at 33.0 µM 55% | [12]; at 1.2 µM -35% | [12]; at 3.7 µM -43% | [12]; at 11.0 µM -17% | [13]; at 1.2 µM -51% | [13]; at 3.7 µM -34% | [13]; at 11.0 µM -34% | [14]; [17] 44% | [15]; at 1.2 µM -56% | [15]; at 3.7 µM -55% | [15]; at 11.0 µM -58% | [15]; at 33.0 µM 58%

C=C1C(=O)OC2CC1C(OC(C)=O)C/C(C)=C/CC/C(C)=C\CCC2(C)O (stereo not drawn)
67% (inactive) and 99% (active): [8]; [18]
18% (inactive) and 82% (active): [6]; [17]
active: [1]; at 100.0 µM 88% | [2]; at 100.0 µM 85% | [4]; at 100.0 µM 80% | [5]; at 50.0 µM 81.5% and 88.8% | [5]; at 100.0 µM 86% | [6]; [18] 79% and 99% | [6]; at 50.0 µM 81.7% and 91.2% | [6]; at 100.0 µM 89% | [7]; at 100.0 µM 87% | [8]; at 50.0 µM 71.2% and 87.9% | [9]; at 100.0 µM 85% | [10]; at 50.0 µM 78.8% and 89.3% | [11]; [18] 85% and 99% | [11]; at 50.0 µM 84.5% and 90.7% | [11]; at 100.0 µM 85% | [16]; at 100.0 µM 93% | [12]; at 100.0 µM 89% | [15]; at 100.0 µM 91%
24% (inactive) and 99% (active): [8]; [17]
51% (inactive) and 97% (active): [10]; [18]
36% (inactive) and 90% (active): [11]; [17]
inactive: [1]; at 1.2 µM -5% | [1]; at 3.7 µM 1% | [1]; at 11.0 µM 15% | [1]; at 33.0 µM 33% | [2]; at 1.2 µM 3% | [2]; at 3.7 µM 11% | [2]; at 11.0 µM 13% | [2]; at 33.0 µM 30% | [3]; at 1.2 µM 15% | [3]; at 3.7 µM 42% | [3]; at 11.0 µM 40% | [3]; at 33.0 µM 31% | [3]; at 100.0 µM 18% | [4]; at 1.2 µM -14% | [4]; at 3.7 µM 3% | [4]; at 11.0 µM 13% | [4]; at 33.0 µM 28% | [5]; at 1.2 µM -3% | [5]; at 3.7 µM 9% | [5]; at 11.0 µM 17% | [5]; at 33.0 µM 40% | [6]; at 1.2 µM 11% | [6]; at 3.7 µM 17% | [6]; at 11.0 µM 23% | [6]; at 33.0 µM 37% | [7]; at 1.2 µM 5% | [7]; at 3.7 µM 17% | [7]; at 11.0 µM 31% | [7]; at 33.0 µM 44% | [9]; at 1.2 µM -17% | [9]; at 3.7 µM 9% | [9]; at 11.0 µM 20% | [9]; at 33.0 µM 13% | [10]; [17] 6% and 31% | [11]; at 1.2 µM 6% | [11]; at 3.7 µM -8% | [11]; at 11.0 µM 4% | [11]; at 33.0 µM 24% | [16]; at 1.2 µM -2% | [16]; at 3.7 µM -4% | [16]; at 11.0 µM 12% | [16]; at 33.0 µM 17% | [12]; at 1.2 µM -5% | [12]; at 3.7 µM 19% | [12]; at 11.0 µM 28% | [12]; at 33.0 µM 51% | [15]; at 1.2 µM -15% | [15]; at 3.7 µM 1% | [15]; at 11.0 µM 15% | [15]; at 33.0 µM 49%
63% (inactive) and 98% (active): [5]; [18]
24% (inactive) and 85% (active): [5]; [17]
